Experimental data as given in PubChem BioAssay AID1508600 (Functional Genomics Laboratory (NCATS/FGL), 2020).
The whole screen tested about 53,000 sequences, of which about 3,700 (7%) were called active.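 Rule for the calls: active = gene knockdowns whose robust z-score for IL-1 alpha signal is at least 2 or at most -2, so actives lie on both sides; inactive = the rest.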 Shown is part of a subset that was picked to be rich in actives.

Experiment: Components of the Cytosolic LPS Sensing Pathway: Gene Identification via Genome-wide siRNA Screen;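 note: robust z of the log signal after scaling to non-targeting control siRNA wells of the plate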
Details: RAW264.7 macrophages, IL-1a HTRF, actives lie on both sides, screened at 100 nM (by protocol), cells primed 5 h with Pam3CSK4 first
Method in brief: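 Mouse macrophage line RAW264.7 is transfected with siRNA (100 nM final), grown 48h, primed with TLR ligand Pam3CSK4 5 h and given intracellular LipidA 24 h. IL-1a in supernatant is read by HTRF and viability by luminescence.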

Row | Sequence | z-score
1 | GGGCAGAACUGCAUGAGAATT against Acp1 | -0.176 (inactive)
2 | GGGCUUACCGUAUAACUUUTT against Nptn | 1.4 (inactive)
3 | GCUUGAUGGUAAAAAGGUUTT against Atl1 | -1.18 (inactive)
4 | GCCAGGAGUCCUUUAGGAATT against Tmem159 | -0.184 (inactive)
5 | GGACUUUCGUGAGAGAUUUTT against Fpr2 | 1.16 (inactive)
6 | GGACUUACUGACAAGAAACTT against Pcdhgb8 | -0.52 (inactive)
7 | CCCAUCGAUCCAUCACAUUTT against Olfr63 | -1.47 (inactive)
8 | CCUCUUAGCUAGAUCUUACTT against Smu1 | -2.41 (active)
9 | GGUUUUAAAGCAAUGAGCATT against Olfr995 | -1.2 (inactive)
10 | GGGCACCUUAUACCAUAGATT against Bfar | 0.345 (inactive)
11 | GGUGGAAUAUAGCUUCAUCTT against Ifngr2 | 1.06 (inactive)
12 | CCUUCAUGCAACAGCUACUTT against Nckap5l | -2.57 (active)
13 | GGCUCAUGGAAAACUCUAUTT against Hspa9 | 2.24 (active)
14 | GGAGCAGAGAAACUUCUCGTT against Gigyf1 | -2.09 (active)
15 | GGUGUUAGAUUCUUUGUAATT against Cst6 | 2.04 (active)
16 | GGACAGAGCGUGCACUAGATT against Slc66a1 | -1.32 (inactive)
17 | GAUGGUCAUCCUUCCUUUATT against Olfr341 | -0.737 (inactive)
18 | GGAUUUUUAUGAUAGUGACTT against Slc4a1ap | -0.747 (inactive)
19 | GGCCUAUCAAAAUUCAGUUTT against Rbm7 | 1.17 (inactive)
20 | GGACUUCUCUGGGACUUCATT against Syt9 | 0.406 (inactive)
21 | CGAGAGGUUUGUCCAUAGATT against Tac4 | -0.86 (inactive)
22 | CCCUCAAAACCUAUGCCUUTT against Ugt1a2 | 0.715 (inactive)

Row | Sequence | z-score
23 | GGAGGACUUAGAGAGUAUGTT against Ctdp1 | -0.595 (inactive)
24 | GGAAAACUUUCAAAGAGAUTT against Mc4r | 0.24 (inactive)
25 | GGAAUGAGGGUAAUGAAUATT against Plin3 | -1.74 (inactive)
26 | GCGAAAUCCUGGGCUACUCTT against Dyrk4 | -0.32 (inactive)
27 | CCCUAUCCUGUUCAUCUCUTT against Gpr50 | 2.83 (active)
28 | GGAAGUAGGCAGCAUCAUCTT against Pcbp1 | 1.13 (inactive)
29 | CCUAUAUCAUCAUGGUUUGTT against Tmx1 | 2.4 (active)
30 | GGAUCUCUGGGUCUGAAAATT against Ccz1 | 0.606 (inactive)
31 | GGCUCAACGGGAUUACUUUTT against Pgd | -0.578 (inactive)
32 | GGUAUUGCUUUCACAUUAUTT against Efr3a | 0.434 (inactive)
33 | GGGAGAUGUCUUACACAUGTT against Fkbp2 | 1.12 (inactive)
34 | GGAAAUUAAACAGAAACAGTT against Ube2j2 | -0.471 (inactive)
35 | GCUUACAAGUUGCUACUGGTT against Dnajc8 | 0.425 (inactive)
36 | GGAGACCCACUACAUGACUTT against H2-M2 | -0.982 (inactive)
37 | GGAAGAAACGGAGACUCAATT against Dpf1 | 0.052 (inactive)
38 | GGGACUCGGGCAGUAUUCATT against Tgm5 | -0.185 (inactive)
39 | CGAAAACAGUACGAUGCUUTT against Dnajb11 | 1.03 (inactive)
40 | GGUGUACUUUAUCUCACGATT against Olfr6 | 1.1 (inactive)
41 | GGACCACAACACAAAUCUGTT against Fasl | 1.49 (inactive)
42 | GUUCAAGACGGAGAAGAGGTT against Gpr27 | 3.03 (active)
43 | GGCCAUUGAUCAAGACAAGTT against Glyat | 1.66 (inactive)
44 | GGUUUCGAGAAAACAACAATT against Miip | 0.566 (inactive)

Row | Sequence | z-score
45 | GGACAUUGACGCAUAGGGATT against Arsa | -0.232 (inactive)
46 | GGGCUGUUAUUUCAAGAAATT against Galnt13 | -0.173 (inactive)
47 | GCACUACCUGUAUUAAACUTT against Efhd2 | -0.652 (inactive)
48 | GGACUAUGCUGUCCAGAUCTT against Ntn1 | -0.432 (inactive)
49 | GGCUUUUUUGCCAUUGCUATT against Wnt9b | 0.19 (inactive)
50 | GGGAGCGGAGCAAACAUAATT against Olfr1370 | 0.675 (inactive)
51 | GGGACUGGCAGAUCUUAUCTT against Gtpbp3 | 0.817 (inactive)
52 | GUUGAGUGGCUGUGAUAUATT against Nms | -0.00159 (inactive)
53 | GGAGAAGUAAAACUCGAAGTT against Rwdd2a | 0.276 (inactive)
54 | GGUGUCACCAUUUCAGUGGTT against Lbp | 0.703 (inactive)
55 | GGGAAGAAAGACUCAAACUTT against Dcdc2a | 0.919 (inactive)
56 | GGCACUGAAGGAGAACCUGTT against Rbbp8nl | -0.336 (inactive)
57 | GGAACAAAUGUUCGAAAUGTT against Eif4a2 | -0.0347 (inactive)
58 | GGCAGUUUCUUCUUCCAAATT against H1f1 | 2.89 (active)
59 | GGAUACGAGACAAUGAGAATT against Kctd2 | -0.404 (inactive)
60 | GGCUGUUCAAAAAUUUCGGTT against Sox17 | -0.261 (inactive)
61 | GCACCUGAAGACUAAUGUUTT against Gcnt2 | 0.509 (inactive)
62 | GAUCAGAUGUUUGGGACUUTT against Olfr512 | 2.25 (active)
63 | GCUUCUAGUCAACAUCCAGTT against Klf15 | 2.07 (active)
64 | CCAAUGCCGCCAGAAGUUATT against Siah2 | 0.295 (inactive)
65 | GGCAAGAUCCACAAUGAUGTT against Lgals2 | -0.996 (inactive)
66 | GGGAUGGAGAAUCAAGAUATT against Tmem117 | -1.9 (inactive)

Row | Sequence | z-score
67 | GGAAAAAGCAAAUUGAGGATT against Uchl1 | -1.48 (inactive)
68 | GGCAUUCAGGAAGUUACUGTT against Krt75 | -1.63 (inactive)
69 | GGCUAGUUUUCUCUUAAAUTT against Usp1 | -3.12 (active)
70 | GCCAUGUAGCACGUAACAGTT against Haus6 | -0.368 (inactive)
71 | GCUACAGCUAUAUCGCUAUTT against Cnot8 | 0.625 (inactive)
72 | GCUCACCUUUCUUGAGAAATT against 4930579C12Rik | -0.179 (inactive)
73 | GCGAGUAGGACCAGUGAAATT against Xpo1 | -2.67 (active)
74 | CCCUCUCCCUUCAAUGUGGTT against Cblif | -1.38 (inactive)
75 | GCAAAGAAGCUCUUUAGAGTT against Hoxc5 | 0.455 (inactive)
76 | GCGAGGUGAAAAGCUUCUGTT against Sobp | -0.433 (inactive)
77 | GGGUAAUUAUUGUUUUCUGTT against Eif4e3 | 2.19 (active)
78 | GGACAAAUUUCUUUUCCUUTT against Atp10a | -0.448 (inactive)
79 | CCCAUCUGUUUGAGUGUAUTT against Ms4a1 | -0.305 (inactive)
80 | CGAUCUGUGAUUGAACCACTT against Pak1 | -0.0456 (inactive)
81 | GCUUAAUAAUUUCAUCCAGTT against Brms1l | 2.44 (active)
82 | CCCUCAAAGACCUGUACAUTT against Gm266 | 2.78 (active)
83 | GGGACAGGAACAAACAAGCTT against Polq | 2 (inactive)
84 | GCAUUUUCUAGAUGGAAGCTT against Hao1 | 0.748 (inactive)
85 | GGAUUUGUAGUUCAUCUCATT against Olfr77 | 0.0834 (inactive)
86 | GCUGAACGAUGACUAUCCCTT against Cryba4 | 2.2 (active)
87 | CCCUGUUACGAAGUUUAACTT against Slc17a7 | -1.27 (inactive)
88 | GCUGCACCAUCAAUUCCCATT against Vpreb3 | -1.63 (inactive)

Row | Sequence | z-score
89 | CGGUAGAGUGCUUACGCAATT against Camk2g | 0.869 (inactive)
90 | CCCUUAAAGGGUAGCAUUUTT against Ncan | 0.837 (inactive)
91 | GGAAUAAAGCUCAUCUACGTT against Slc43a2 | 2.09 (active)
92 | CGGGUUUAGGAGCAACCUUTT against Zdhhc4 | -3.02 (active)
93 | GGAGAUGUGUUGAGUUUUCTT against Abcg2 | 4.47 (active)
94 | GGCUUAAGGACAAGAAGAUTT against Gsn | -0.747 (inactive)
95 | CGUAUGAGUGCAAUACUAATT against Pcmtd1 | 1.32 (inactive)
96 | CCUAUUCAUCAUAACUCAUTT against Tdo2 | 0.129 (inactive)
97 | GGUUAAAUCCCUGAUGUAUTT against Ptdss1 | -0.613 (inactive)
98 | CGUGUGCAAAGAAGCUAAATT against Mdm2 | 1 (inactive)
99 | GGAUGUUAACAUUGAGCAATT against Asb11 | -0.0828 (inactive)
100 | CGUCAAUUCACACCAUUCATT against Gsk3a | -1.25 (inactive)
101 | CCCGACUGAAUGCUCGGAUTT against Rnf220 | 0.386 (inactive)
102 | GGUCAUUGGUUCCUCCCUUTT against C2cd4c | 2.59 (active)
103 | GGGUUUUUGUCAAAUCUGUTT against Ttc5 | -2.24 (active)
104 | GCUGUGAUCUCAGUAUUCATT against Strbp | 0.443 (inactive)
105 | GGAACUAUUUUUUACCCAATT against Dclre1a | -0.497 (inactive)
106 | GGAAGUAAAGGGAUUUAACTT against Ankrd46 | 2.19 (active)
107 | GGUGCAGAAGCUCAAGUUCTT against Cpne2 | 2.44 (active)
108 | GGACACAGGGUCUCUUACATT against Msrb2 | -1.25 (inactive)
